# The list is not random: actives were taken first. Their share in the collection is about 3.3%.
# AmpC detergent = AmpC beta-lactamase inhibition with detergent present; P00811; AmpC hydrolysis of nitrocefin, absorbance 480 nm, 0.01% Triton; Potency, µM (top dose mostly 114 µM), for inactives: at the top dose activity change, negative = inhibition, most hits filed as inhibitors; actives 0.041% (n = 370,000);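 also: 0% = no-compound wells and -100% = no-enzyme wells; nearly all actives have a fitted effect of over 25% in size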
# Target sequence (P00811 whole entry, looked up): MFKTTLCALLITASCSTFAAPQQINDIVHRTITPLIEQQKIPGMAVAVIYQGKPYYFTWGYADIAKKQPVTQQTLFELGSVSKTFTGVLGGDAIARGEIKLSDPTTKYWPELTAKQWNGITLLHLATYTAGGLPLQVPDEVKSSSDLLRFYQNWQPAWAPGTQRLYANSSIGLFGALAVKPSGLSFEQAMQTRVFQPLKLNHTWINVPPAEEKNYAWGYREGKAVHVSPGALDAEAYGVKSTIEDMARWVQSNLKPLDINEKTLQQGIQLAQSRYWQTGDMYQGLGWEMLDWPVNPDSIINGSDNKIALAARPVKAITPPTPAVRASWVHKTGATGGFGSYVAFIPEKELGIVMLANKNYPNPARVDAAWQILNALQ
#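 20 mM phosphate pH 7.0 + 0.01% (detergent screen) or 0.0001% Triton X-100; 5.3 nM AmpC reagent; cpd preinc 15 min RT; nitrocefin (800 uM stock) to start; A480 q20 s × 4 min; Activity was normalised to no-enzyme and no-compound control wells.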
# Sm TGR inh = S. mansoni TGR enzyme inhibition | Q962Y6 | purified TGR, DTNB reduction, TNB absorbance 405 nm | Potency, µM (highest dose often 114 µM), without a hit: top-dose activity change, negative = inhibition, most hits filed as inhibitors | actives 3% (n = 360,000); also: nearly all actives have a fitted effect of over 60% in size
#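 First, TGR (20 nM dispensed) and NADPH were mixed with compound. Second, a 15 min room-temperature incubation followed. Third, further NADPH and then DTNB were added to start the reaction. Finally, TNB absorbance was monitored kinetically.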
# AmpC inh no detg = inhibitors of E. coli AmpC beta-lactamase without detergent | Potency, µM (highest dose often 57.1 µM), without a hit: at the highest dose activity change, negative = inhibition, most hits filed as inhibitors | AmpC nitrocefin hydrolysis, absorbance 480 nm, 0.0001% Triton | P00811 | actives 0.52% (n = 330,000);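 also: plate controls were no compound for no effect and no enzyme for full effect; nearly all actives have a fitted effect of over 20% in size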
#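 AmpC (5.3 nM in the dispensed reagent) in 20 mM phosphate pH 7.0 with 0.01% (detergent screen) or 0.0001% Triton X-100 was preincubated with compounds for 15 min at room temperature. Nitrocefin was then added from an 800 uM solution, and hydrolysis was followed at 480 nm.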
# An asterisk follows results filed as active; u = inconclusive; x = no result given; [ ] = another dose, or the depositor's remark. Calls follow the shape of the dose curve; as a rule, active = well fitted curve in the direction sought with a large enough effect; inconclusive = small, poorly fitted or top-dose-only effect, or another doubt; inactive = no such curve, though single readings can be large; an effect the other way counts as inactive or inconclusive. Unless noted, % is scaled to controls: 0 for no effect and ±100 for the full control effect; potency is read from the fitted curve at half-maximal effect.
SMILES,AmpC detergent,Sm TGR inh,AmpC inh no detg
CCc1ccc2oc(-c3cccc(NC(=O)c4ccc(N5CCC(C)CC5)c([N+](=O)[O-])c4)c3)nc2c1,-4%,12%,x
N#Cc1ccc(CSc2nc3c(c(=O)[nH]2)CCCC3)cc1,21%,-1%,x
Cc1ccc(N2CCN(C(=O)c3cccs3)CC2)cc1C,u,35µM*,-11%
COCCn1c(C)cc(O)c(C(c2ccccc2Cl)N2CCCCC2)c1=O (configuration not stated),18%,28µM*,x
Cc1ccc(Nc2cc(C(=O)NC3CCCC3)c3ccccc3n2)cc1C,1%,26%,x
COC(=O)c1ccccc1-n1c(CCC(=O)O)ccc1-c1ccccc1,0%,45µM*,-10%
CN(c1ccccc1C(=O)NCc1ccco1)S(C)(=O)=O,-1%,40µM*,-24%
CCn1cc(C(=O)NCc2ccc(F)cc2)c(=O)c2cc(S(=O)(=O)N(C)C)ccc21,0%,-2%,x
COc1cc(OC)cc(-n2c(=O)c3sccc3n(Cc3ccc(F)cc3)c2=O)c1,-4%,0%,x
COc1ccccc1CNC(=O)c1cc(S(=O)(=O)N2CCCCCC2)cn1C,18%,2%,x
COc1cc2c(cc1OC)C(Cc1ccc(O)cc1)NCC2 (configuration not stated),u,-5%,-30%
CCCC(=O)Nc1ccc(S(=O)(=O)N2CCCC2)cc1,-1%,-7%,-23%
Cc1ccc(S(=O)(=O)N/N=C\c2ccc(C)o2)cc1,-9%,35µM*,-25%
O=C(NCc1ccco1)c1cc(-c2ccccc2)nn1CC1CC(c2cccc([N+](=O)[O-])c2)=NO1 (configuration not stated),x,x,-16%
Cc1nn(CC(=O)Nc2ccc(C(C)C)cc2)c(=O)c2c(C)n(-c3ccc(Cl)cc3)nc12,0%,-7%,x
O=c1[nH][nH]c2c(N=Cc3ccccc3O)ccc(F)c12,u,0.4µM*,-45%
COc1ccc2cc(C3CC(c4ccco4)=NN3S(=O)(=O)c3ccccc3)c(Cl)nc2c1 (configuration not stated),2%,0%,3%
O=C(CNC(=O)c1ccc(F)cc1)NCc1ccc(S(=O)(=O)N2CCOCC2)cc1,0%,89µM*,-11%
Cc1cc(C)cc(NC(=O)Cn2c3ncccc3c(=O)n2-c2ccc(C)c(C)c2)c1,4%,-1%,x
CC[C@]1(c2ccccc2)C(=O)N(C(=O)OC)N1C(=O)OC,u,2.2µM*,-2%
CC(C)NC(=O)N1CCN(S(=O)(=O)c2ccc3c(ccn3C)c2)CC1,1%,1%,x
O=C(NN1CCOCC1)c1cc(-c2ccc(Br)s2)nc2ccccc12,-3%,2%,0%
Cc1ccc2nc(/C(C#N)=C/c3cccc(Br)c3)[nH]c2c1,-13%,6%,x
CCOC(=O)C(CN1CCCC1)c1ccccc1 (configuration not stated),u,0%,-11%
COc1ccc(NC(=O)c2ccccc2[N+](=O)[O-])cc1,u,5%,-8%
SMILES,AmpC detergent,Sm TGR inh,AmpC inh no detg
Cc1cccc2c1-c1sc(C(=O)N(C)c3cccc(C(F)(F)F)c3)cc1CO2,23%,11%,x
CCOc1ccccc1NC(=O)C(OC(=O)c1ccccc1)c1ccccc1 (configuration not stated),0%,-4%,-20%
O=C1c2ccccc2C(=O)N1SC1CCCCC1,u,45µM*,-35%
Cc1ccc(CN2CCN(C(=O)C3CCCO3)CC2)cc1 (configuration not stated),-1%,-14%,-6%
Cc1nc(NC(=O)COC(=O)C(C)NC(=O)c2ccccc2)c(Cl)cc1Cl (configuration not stated),-7%,-9%,-15%
O=C(COc1ccc([N+](=O)[O-])cc1)N1CCC(c2nc3ccccc3s2)CC1,9%,u,x
c1ccc(-n2nnc3ccccc32)cc1,u,3%,-24%
O=C(/C=C/c1ccc2ccccc2n1)c1cc(Cl)ccc1O,-6%,25µM*,-31%
COc1cc(NC(=O)c2c(C)nn(-c3ccc(F)cc3)c2-n2cccc2)cc(OC)c1,2%,4%,x
COc1ccc(OC)c(-c2csc(-c3c(N)c(C(=O)c4ccc(Cl)cc4)n4ccccc34)n2)c1,7%,3%,x
CCOC(=O)/C=C1\Nc2ccccc2SC1=O,-10%,-12%,20µM*
O=C1CC(N2CCCCCC2)C(=O)N1c1ccc(F)cc1 (configuration not stated),-1%,10µM*,-39%
O=C(O)CCC(=O)N1CCN(S(=O)(=O)c2ccc3ccccc3c2)CC1,-9%,-7%,-10%
Cc1ccc(C2CC(=O)N(Cc3ccccc3)c3c2c(C)nn3-c2nc(C)cc(C)n2)cc1 (configuration not stated),13%,-3%,x
Nc1nc(SCc2ccc(Cl)c(Cl)c2)n[nH]1,-15%,18%,-10%
O=C(CCNS(=O)(=O)c1ccc(Cl)cc1)OCC(=O)N1CCN(C(=O)c2ccco2)CC1,-20%,-17%,-1%
COc1ccc(C(=O)CCNc2cccc(Cl)c2)cc1,5%,45µM*,-17%
Cc1nnc(SCC(=O)NCc2ccccc2F)c2nn(-c3ccc(Cl)cc3)c(C)c12,7%,6%,x
COc1cccc(-c2nc(S(=O)(=O)c3ccc(Cl)cc3)c(NCc3ccccc3)o2)c1,5%,-13%,x
COc1ccccc1Nc1ccc(NC(=O)c2cccc([N+](=O)[O-])c2C)cc1,1%,-5%,3.2µM*
CC(C)=CCc1c(O)cc2oc3c(CC=C(C)C)c(O)c(O)c(CC=C(C)C)c3c(=O)c2c1O,6%,-16%,14µM*
COC(=O)c1c(SCC(=O)Nc2cccc(Cl)c2C)[nH]c2ccccc2c1=O,1%,4%,x
CCOc1ccccc1NC(=O)C(CC)Sc1nc2ccsc2c(=O)n1CCC(=O)O (configuration not stated),2%,-7%,19%
CC(=O)C1=C(c2cccc([N+](=O)[O-])c2)N(C(C)=O)n2c(nnc2-c2ccc(C)cc2)S1,4%,2%,x
COC(=O)c1cc(Cl)ccc1NC(=O)Cn1c(C)cc(C)c(C#N)c1=O,18%,-1%,x
SMILES,AmpC detergent,Sm TGR inh,AmpC inh no detg
O=C1C2ON(c3ccccc3)C(c3ccncc3)C2C(=O)N1c1ccc(N2CCOCC2)cc1 (configuration not stated),-14%,3%,98%
Cc1ccc(C)c(Oc2ncnc(N)c2[N+](=O)[O-])c1,-5%,-15%,-8%
COc1cccc(CNC(=O)CN2C(=O)N(c3c(C)cccc3C)S(=O)(=O)c3ccccc32)c1OC,1%,-2%,x
COc1ccc(CNC(=O)COC(=O)c2cc(C)nc3ccccc23)cc1,x,x,0%
COC(=O)c1ccc(CS(=O)(=O)c2ccc(F)cc2)o1,-14%,22µM*,-10%
COC(=O)c1sccc1S(=O)(=O)N(CC(=O)NCc1ccc(F)cc1)c1ccc(Cl)cc1,2%,-2%,x
O=C(Nc1nnc(C2CC2)s1)C1Cc2ccccc2CN1C(=O)c1ccco1 (configuration not stated),-1%,13µM*,-31%[11.4 µM]
CC(C)c1nc2ccc(C(=O)NCc3ccc(N(C)C)cc3)cc2o1,18%,-5%,x

# Assay outcomes: PubChem, National Center for Advancing Translational Sciences (NCATS)
